Assay outcomes from PubChem BioAssay.
MCF10A rerep – induces DNA re-replication in MCF 10a normal breast cells; MCF 10A DNA re-replication, Hoechst nuclear intensity, 48 h; Potency, µM (highest dose often 46.1 µM), inactives show at the top dose activity, positive = re-replication, usual class: activators; 350,000 tested, 2.9% active; AID 624296; further: potency means the concentration at half of the fitted maximal effect; % of control where 0% means no effect; nearly all actives have a fitted effect of over 50% in size
VP16 counter – inhibits Gal4-VP16 luciferase reporter, ROR gamma counter-screen | Drosophila S2 Gal4-VP16 UAS-luciferase, luminescence, 20 h | Potency, µM (top dose mostly 53.6 µM), for the others: at the top dose activity, negative = inhibition, usual class: inhibitors | 310,000 tested, 3.5% active | AID 2546;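 further: Gal4-VP16 expression switched on by copper sulfate through the metallothionein promoter; potency means the concentration at half of the fitted maximal effect; on the % scale 0 is the no-effect control and ±100 the full control effect; nearly all actives have a fitted effect of over 50% in size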
SW480 rerep – induces DNA re-replication in SW480 colon adenocarcinoma cells; SW480 DNA re-replication, Hoechst DNA content imaging, 48 h; Potency, µM (doses to about 46.1 µM), for inactives: top-dose re-replication activation, usual class: activators; 340,000 tested, 1.8% active; AID 624297; further: potency means the concentration at half of the fitted maximal effect; % of control where 0% means no effect; nearly all actives have a fitted effect of over 55% in size
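Readout is total intensity of Hoechst-stained nuclei, excited at 405 nm and collected at 500-530 nm. Compound treatment lasted 48 hr at 37 C in 5% CO2 before staining.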
RORgamma inh – inhibitors of mouse ROR gamma transcriptional activity; P51450; Potency, µM (top dose mostly 53.6 µM), for the others: at the top dose activity change, negative = inhibition, usual class: inhibitors; Drosophila S2 Gal4-RORgamma UAS-luciferase reporter, 20 h; 310,000 tested, 5.4% active; AID 2551; further: potency means the concentration at half of the fitted maximal effect; on the % scale 0 is the no-effect control and ±100 the full control effect; nearly all actives have a fitted effect of over 60% in size
Target sequence (P51450 whole entry, looked up, the tested form may be a part): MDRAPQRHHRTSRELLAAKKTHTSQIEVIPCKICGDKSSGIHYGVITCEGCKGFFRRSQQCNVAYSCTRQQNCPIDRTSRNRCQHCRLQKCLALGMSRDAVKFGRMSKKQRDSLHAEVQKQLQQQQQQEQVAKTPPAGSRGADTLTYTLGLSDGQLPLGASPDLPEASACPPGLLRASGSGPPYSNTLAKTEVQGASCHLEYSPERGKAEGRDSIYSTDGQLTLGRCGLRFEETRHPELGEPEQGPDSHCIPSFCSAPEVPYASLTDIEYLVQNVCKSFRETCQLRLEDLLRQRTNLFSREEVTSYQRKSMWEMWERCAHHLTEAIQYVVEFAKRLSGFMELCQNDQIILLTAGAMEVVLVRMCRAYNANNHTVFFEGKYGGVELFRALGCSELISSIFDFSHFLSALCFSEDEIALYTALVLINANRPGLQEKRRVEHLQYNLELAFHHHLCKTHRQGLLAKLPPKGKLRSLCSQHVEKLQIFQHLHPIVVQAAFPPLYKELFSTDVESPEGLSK
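Luciferase reporter read in Schneider cells carrying Gal4-RORγ (mouse) and UAS-Photinus luciferase; cells given compound 1 h before 700 uM copper sulfate induction, then incubated 20 h at ambient temperature.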
IL-1B inflam inh – inhibitors of inflammasome signaling (IL-1 beta secretion). THP-1 LPS/ATP IL-1B secretion, AlphaLISA, 16 h; hits give low values. activity change, % at 57.5 µM. 360,000 tested, 4.7% active; in the data active means activity change below about -50%; inconclusive means mostly about -30% to -49%; further: on the % scale 0 is the no-effect control and ±100 the full control effect
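THP-1 cells pretreated 1 hr with compounds (up to 57.5 uM final), then stimulated with LPS (250 ng/mL final) plus ATP (1.25 mM final); secreted IL-1B measured by AlphaLISA after 16 hr, decreased signal indicating inhibition.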
* marks the source's active call; other numbers are inactive results; i = inactive; ? = inconclusive; / = not tested or not shown; [ ] = remark or other dose. The list is not random: actives were taken first. Their share in the collection is about 11%. Unless noted, the call rests on the fitted dose curve; in most records, active means well fitted curve in the direction sought with a large enough effect; inconclusive means small, poorly fitted or top-dose-only effect, or another doubt; inactive means no such curve, though single readings can be large; an effect the other way counts as inactive or inconclusive.

SMILES	MCF10A rerep	VP16 counter	SW480 rerep	RORgamma inh	IL-1B inflam inh
CC(CCc1ccccc1)NC(=O)CN(C)Cc1ccccc1F (stereo unspecified)	1%	4%	3%	20%	-74*
C[C@@]12C(=O)OC(=O)[C@@]1(C)C1CCC2O1	/	5µM*	/	14µM*	/
COc1ccccc1NC(=S)NCc1ccco1	0%	14%	-11%	11%	0
c1cc2c(cc1-c1[nH]ncc1CN1C[C@H]3CC[C@H]1C3)OCO2	17%	-11%	5.8µM*	-13%	9
CC(C)CCC(C)NC(=O)CN1C(=O)NC(C)(c2ccc3ccccc3c2)C1=O (stereo unspecified)	?	-4%	12%	9%	?
CCOC(=O)C1(C)CCCN(C(=O)c2ccccc2OC(F)(F)F)C1 (stereo unspecified)	/	/	/	/	3
COCCCNC(=S)N/N=C/c1ccc(O)cc1O	-1%	-26%	?	-37%	/
O=C(NCCN1CCCC1)c1ccc2c(c1)N(Cc1ccc(F)cc1)C(=O)c1ccccc1S2=O (stereo unspecified)	11%	-9%	-5%	-21%	-24
CCOC(=O)Cc1cnc(NC(=O)CSc2nc3ncnc(N)c3[nH]2)s1	0.65µM*	-2%	?	27%	0
CCOC(=O)c1c(C)[nH]c(C(=O)N/N=C/c2ccc(Br)cc2)c1C	?	?	0.73µM*	?	14
CCOc1ccc(C(CCc2ccccc2)NC(=O)c2ccccc2OC)cc1OCC (stereo unspecified)	21µM*	?	?	7.9µM*	0
COc1ccc(NC(C)C(=O)N/N=C/c2c(O)ccc3ccccc23)cc1 (stereo unspecified)	?	3.5µM*	3.7µM*	1.6µM*	144
CSc1cccc(NC(=S)N(CCC(C)C)C2CCN(C(C)C)CC2)c1	3%	?	-40%[1.84 µM]	13µM*	-25
O=C(c1ccccc1Cl)N1N=C(c2ccc(Br)cc2)CC1c1nc2ccccc2[nH]1 (stereo unspecified)	?	?	?	?	-67*
CCc1ccc(N=C2NC(=O)/C(=C/c3cc(OC)c(OC)c(OC)c3)S2)cc1	12µM*	?	?	?	-3
C#CCNC(=O)C[C@@H]1C[C@@]2(C(=O)OCC)CCCC=C2N(Cc2ccc(Cl)cc2Cl)C1=O	/	/	/	/	-19
COc1ccc(-c2ccc3c(c2)S(=O)(=O)c2cccc(C(=O)N4CCN(C5CCCCC5)CC4)c2C3=O)cc1OC	21µM*	/	21µM*	/	-18
CC1(C(=O)Nc2ccc(Cl)cc2)Cc2c(-c3cccc(C(F)(F)F)c3)ccnc2O1 (stereo unspecified)	/	/	/	/	-4
COC(=O)[C@@]1(Cc2ccccc2)[C@H]2c3cc(C(=O)N4CCCC4)n(CC4CC4)c3C[C@H]2CN1C(=O)c1ccccc1	/	-4%	/	12%	/
O=C(CN(Cc1ccccc1Cl)C(=O)CNS(=O)(=O)c1ccc(F)cc1)NCC1CCCO1 (stereo unspecified)	-1%	-7%	5%	-3%	-9
COc1cc(-c2csc(NC3CCCCC3)n2)cc(OC)c1OC	-13%	?	-62%	19%	-80*
COc1cc(/C=C/C(=O)c2ccc([N+](=O)[O-])o2)ccc1O	?	/	0.058µM*	/	-60*
COc1ccc2c(c1)CCC(=O)[C@H](O)C[C@H](c1ccccc1)OC2=O	/	/	/	/	3
CCc1nc2c(OCC(=O)c3ccc(F)cc3)cccn2c1N(C)C(=O)C(C)C	/	/	/	/	16
C=CCC1C=CC(OC(=O)OCC)C(COC(=O)OCC)O1 (stereo unspecified)	/	-4%[10 µM]	/	0%[10 µM]	/
SMILES	MCF10A rerep	VP16 counter	SW480 rerep	RORgamma inh	IL-1B inflam inh
Cc1cccc(C2c3[nH]c4ccccc4c3CCN2C(=O)Cc2nc(-c3ccccc3)n[nH]2)n1 (stereo unspecified)	11%	-10%	-69%	25%	-59*
CC(C)CC[n+]1ccn(-c2nc3ccccc3nc2[N-]S(=O)(=O)c2ccccc2)c1	-4%	-12%	-7%	-3%	-2
CN(C)c1nc(-c2ccccc2)cc(C(F)(F)F)c1C#N	-1%	3%	-4%[9.22 µM]	-3%	23
COc1ccc(/C=N/Nc2nnc(-c3ccccc3)c(=O)[nH]2)cc1	?	-5%	18%	-29%	-71*
COC(=O)c1ccc(C(NC(=O)OCc2ccccc2)/C(=C/[C@@H](C)C(=O)NCCF)c2cccnc2)cc1 (stereo partly specified)	/	1%	/	13%	/
CC(CSc1n[nH]c(=S)s1)c1ccccc1 (stereo unspecified)	-6%	/	2%	/	24
COc1ccc(S(=O)(=O)N2CCN(C)CC2c2ccccc2)cc1OC (stereo unspecified)	1%	/	-32%	/	-1
CCc1cc(-c2nc(N)ncc2-c2ccc(Br)cc2)c(O)cc1OC	18µM*	-21%	7%	34%	37
Cc1cccc2sc(NC(=O)C3CCN(S(=O)(=O)c4cc([N+](=O)[O-])ccc4Cl)CC3)nc12	21%	?	11%	?	-76*
COc1ccc2c(c1)C(C)(CCN)C(=O)N2C (stereo unspecified)	-6%	/	-20%	/	/
CCOC(=O)N1CCC(NC(=O)CS(=O)Cc2nc(-c3ccc(Cl)cc3)oc2C)CC1 (stereo unspecified)	15%	7%	14%	22%	5
C=CCn1c(SCC(=O)Nc2cc(C)on2)nc2c([nH]c3ccccc32)c1=O	?	11µM*	8%	?	i
N#Cc1cccnc1N1CCN(C(C(=O)NC2CCCC2)c2ccc(F)cc2)CC1 (stereo unspecified)	/	/	/	/	0
CC(/C=N/NC(=O)c1nn(C)c(C)c1Br)=C\c1ccccc1	-71%	?	-1%	0.16µM*	0
COc1cc(NC(=S)Nc2cccnc2)cc(OC)c1	-2%	?	?	10µM*	-5
CN1CCN(c2cc(-c3ccccc3C(F)(F)F)ncn2)CC1	/	2%	/	-16%	/
